Compound activity: PubChem BioAssay, several laboratories
DAX1 inh-1: NR0B1 (DAX1) inhibition | P51843 | HEK293 Gal4-DAX1 luciferase reporter, luminescence | inhibition, % at 6.75 µM | 340,000 compounds, 0.99% hits | AID 504766;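 active = inhibition above the mean over all tested compounds plus 3 SD, cut at about 4.2% in these data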;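 note: inhibition shows as a rise in luminescence from relieved DAX1 repression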
hgDAF12 agonist: agonists of H. glycines DAF-12 nuclear receptor. 370,000 compounds, 1.8% hits. AID 687014. activation, % at 6.8 µM. HEK293 GAL4-hgDAF12 UAS-luciferase reporter, agonist luminescence; normalized to butyrate control;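 active = activation above a cutoff set at the mean of all screened compounds plus 3 SD, cut at about 10% in these data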
NR1D1 modulator: Rev-erb alpha (human) modulation; Rev-erbα–FITC-DNA binding, fluorescence polarization, 90 min; activity, % at 10 µM; 370,000 compounds, 0.79% hits;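 active = activity above about 14%, limit read from the data; passing the limit was not always enough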
Target sequence (P20393 whole entry, looked up): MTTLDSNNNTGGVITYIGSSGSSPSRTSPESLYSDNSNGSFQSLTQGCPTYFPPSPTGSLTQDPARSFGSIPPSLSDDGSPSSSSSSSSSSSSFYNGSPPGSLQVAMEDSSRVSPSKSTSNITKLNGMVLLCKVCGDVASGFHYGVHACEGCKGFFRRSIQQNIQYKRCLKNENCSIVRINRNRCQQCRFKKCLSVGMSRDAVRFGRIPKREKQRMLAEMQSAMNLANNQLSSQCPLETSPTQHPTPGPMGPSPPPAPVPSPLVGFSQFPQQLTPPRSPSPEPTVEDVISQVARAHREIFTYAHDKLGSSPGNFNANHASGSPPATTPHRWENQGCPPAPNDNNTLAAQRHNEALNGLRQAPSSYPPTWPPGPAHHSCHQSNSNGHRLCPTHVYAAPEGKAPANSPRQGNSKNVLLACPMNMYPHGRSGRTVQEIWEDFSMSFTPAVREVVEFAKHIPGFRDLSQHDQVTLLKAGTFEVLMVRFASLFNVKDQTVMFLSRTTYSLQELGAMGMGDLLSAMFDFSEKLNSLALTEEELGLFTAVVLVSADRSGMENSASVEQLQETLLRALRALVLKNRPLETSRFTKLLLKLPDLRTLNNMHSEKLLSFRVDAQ
ssDAF12 agonist: activates DAF-12 receptor from parasite S. stercoralis. HEK293 ssDAF-12/GRIP1 lit1-tk-luc reporter, luminescence; % of 3 µM dafachronic acid response. activation, % at 6.8 µM. 370,000 compounds, 1% hits;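 active = activation above the mean over all tested compounds plus 3 SD, cut at about 0.9% in these data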
DAX1 inh-2: blocks DAX1 repression of SF-1 activated StAR promoter; HEK293T StAR-luciferase reporter, SF-1/DAX-1 repression relief; inhibition, % at 6.8 µM; 370,000 compounds, 1.1% hits; AID 652010;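 active = inhibition above the mean over all tested compounds plus 3 SD, cut at about 3.6% in these data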;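 note: higher inhibition means more luminescence from relief of DAX-1 repression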
hcDAF-12 act: H. contortus DAF-12 activation, primary screen; 370,000 compounds, 1.4% hits; activation, % at 6.8 µM; HEK293 hcDAF-12 lit1-tk-luc reporter, luminescence; 0% DMSO, 100% Δ7-dafachronic acid; AID 652067;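 active = activation above the mean of all tested compounds plus 3 SD, cut at about 5.5% in these data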
Of the large screens only hits and unclear results are named; the others gave an inactive call. Hits are enriched below; roughly 4.8% of the tested compounds scored in any of these assays.

CCc1cc2c(NC(Cc3c[nH]c4ccccc34)C(=O)O)nc(C)nc2s1 (stereo unspecified)	none
CCC(C(=O)Nc1ccccc1N1CCCC1)c1cccc(Cl)c1 (stereo unspecified)	none (no result: DAX1 inh-1)
CCN(CC)C(=O)CC[C@H]1CC[C@]2(CCCN(C(=O)c3cccnc3)C2)O1	none (no result: DAX1 inh-1)
COc1cc(/C=N/NC(=O)COc2ccc(C)cc2)ccc1OC(=O)c1cccs1	ssDAF12 agonist 0.9
COc1cccc(CO[C@H]2C=C[C@@H](c3ccccc3)O[C@@H]2CO)c1	none (no result: DAX1 inh-1)
COc1ccc(N/C(C)=C/C(=O)c2ccccc2)cc1	none
COC(=O)[C@H]1C[C@@]2(C#N)c3ccccc3N(C(=O)OC(C)(C)C)[C@H]2N1C(=O)OC(C)(C)C	none (no result: DAX1 inh-1)
COc1ccc(/C=C/S(=O)(=O)NCc2ccc(F)cc2)c(CNC(=O)OC(C)(C)C)c1	none (no result: DAX1 inh-1)
CCCn1nnc(NC(=O)c2cc(Br)ccc2OC)n1	ssDAF12 agonist 1.1
O=C(CN1C(=O)C2CCCCC2C1=O)Nc1ccccc1N1CCCC1 (stereo unspecified)	DAX1 inh-2 4.1
COc1cc(/C=N/N=C(\N)c2nonc2N)ccc1O	none
CCCCCCCCCCCCCCCCCCCCCC(=O)Nc1ccn([C@@H]2O[C@H](CO)[C@@H](O)[C@@H]2O)c(=O)n1	none (no result: DAX1 inh-1, hgDAF12 agonist, ssDAF12 agonist, DAX1 inh-2, hcDAF-12 act)
O=C(O)c1cccc(NC(=O)c2cccc(S(=O)(=O)N3CCc4ccccc43)c2)c1	DAX1 inh-1 4.6
CCC[C@H]1[C@@H](OC(=O)NC2CCCCC2)CC[C@@]23CCCN2C(=O)CCC[C@@H]13	none (no result: DAX1 inh-1, DAX1 inh-2)
CC(C)c1ccc(NC(=O)OC2CCC23CCC(c2ccccc2)CC3)cc1 (stereo unspecified)	none (no result: DAX1 inh-1, DAX1 inh-2)
CC(=O)c1sc(NC(=O)c2ccccc2)nc1-c1ccccc1	DAX1 inh-1 4.8, hgDAF12 agonist 12.2
Cc1cc(N2CCN(c3ccccc3)CC2)n2ncnc2n1	none
CCOC(=O)CC[C@H](NC(=O)[C@@H]1CC=C[C@@H]2CCN(Cc3ccc(Cl)cc3)C(=O)[C@@H]21)C(=O)OCC	none (no result: DAX1 inh-1, DAX1 inh-2)
O=C(O)c1nccnc1C(=O)NCCc1c[nH]c2ccccc12	hcDAF-12 act 5.6
COC(=O)[C@@]1(OC(C)=O)CC(OC(C)=O)[C@H](OC(C)=O)[C@H](OC(C)=O)C1Br (stereo partly specified)	none (no result: DAX1 inh-1, DAX1 inh-2)
O=C1c2cc(O)cc(O)c2C(=O)c2c1cc(O)c([C@@H](CO)CCO)c2O	hcDAF-12 act 6.1
O=C(COc1ccc(Br)cc1)Nc1ccccc1N1CCCC1	ssDAF12 agonist 1.4
O=C(Nc1sc2c(c1C(=O)O)CCCC2)c1cccs1	none
CCOc1ccc(C=Nn2c(-c3cccc(OC(C)C)c3)n[nH]c2=S)cc1	none (no result: DAX1 inh-1)
COC(=O)c1cc(NC(=O)c2c(Cl)cnn2C)cc(C(=O)OC)c1	none
C/C(CC(=O)NCc1ccc(F)cc1)=N\NC(N)=S	DAX1 inh-1 4.8
COc1ccc(-n2c(SCC(=O)NCCCSC)nnc2-c2ccncc2)cc1	none (no result: DAX1 inh-1)
O=C(Nc1ccc2ncccc2c1)Nc1ccc2ncccc2c1	none
COC(=O)c1ccc(NC(=O)C[n+]2ccccc2)cc1	ssDAF12 agonist 1.8
O=C(Nc1sc2c(c1C(=O)O)CCCCC2)c1cccs1	ssDAF12 agonist 1.0
Cn1c(=O)c2c(-c3ccccc3)n(-c3ccccc3N)cc2n(C)c1=O	hgDAF12 agonist 12
CCC1=C(c2ccc(OC)cc2)CCC(C(=O)O)C1C (stereo unspecified)	ssDAF12 agonist 61
Clc1ccc(-c2nc(-c3ccccn3)no2)cc1Cl	hgDAF12 agonist 12.4, DAX1 inh-2 3.6
O=C1N(CC[C@@H](O)c2ccccc2)CCC12CCC(c1ccccc1)CC2 (stereo partly specified)	none (no result: DAX1 inh-1, DAX1 inh-2)
COC(=O)[C@]12C[C@H](CC(=O)N3CCN(C(=O)c4ccco4)CC3)C(=O)N(CCC3=CCCCC3)C1=C[C@H](COCc1ccccc1)O[C@@H]2C	none (no result: DAX1 inh-1)
CC(Sc1nc2ccccc2s1)C(=O)N1CCOCC1 (stereo unspecified)	ssDAF12 agonist 1.2
